From PubChem BioAssay
Activity calls are given as the source filed them.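 Rule for the calls, unless noted: active = mean inhibition over 43.08%, the solvent-only control mean plus 3 SD; inactive = the rest.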

Experiments:
[1] = target: Nuclear receptor coactivator 3 (Homo sapiens) (UniProt Q9Y6Q9); experiment: NCOA3 GAL4-fusion reporter inhibition – cell-based, luminescence, quadruplicate, confirmation (AID 588792); settings: HEK293 GAL4-SRC3 luciferase reporter, at 3.6 µM, stronger effect = higher value;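 note: 0% = DMSO treated cells and 100% = gossypol at 36 µM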
[2] = test system: transactivating tegument protein VP16 (Human herpesvirus 1), Gal4-VP16 luciferase reporter; experiment: repression of VP16-driven luciferase reporter – cell-based, luminescence, high throughput, counter-screen for SRC3 inhibitor project (AID 588794; in the data active = inhibition above about 30%); settings: mammalian cells, at 3.6 µM, stronger effect = higher value
[3] = target: Nuclear receptor coactivator 1 (Homo sapiens) (UniProt Q15788); experiment: NCOA1 GAL4-fusion reporter inhibition – cell-based, luminescence, quadruplicate, confirmation (AID 588820;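 active = mean inhibition above 46.68%, the untreated control wells mean plus 3 SD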;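 note: 0% = DMSO wells and 100% = gossypol 36 µM treated wells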); settings: HEK293 GAL4-SRC1 luciferase reporter, at 3.6 µM, stronger effect = higher value
[4] = repression of VP16-driven luciferase reporter – cell-based, luminescence, high throughput, counter-screen for SRC1 inhibitor project (AID 588824; in the data active = inhibition above about 25%); settings: cell-based VP16 transactivation luciferase luminescence; at 3.6 µM; stronger effect = higher value

Measured: inhibition

Sequence of Nuclear receptor coactivator 3 (Homo sapiens) (Q9Y6Q9 whole entry, looked up, the tested form may be a part): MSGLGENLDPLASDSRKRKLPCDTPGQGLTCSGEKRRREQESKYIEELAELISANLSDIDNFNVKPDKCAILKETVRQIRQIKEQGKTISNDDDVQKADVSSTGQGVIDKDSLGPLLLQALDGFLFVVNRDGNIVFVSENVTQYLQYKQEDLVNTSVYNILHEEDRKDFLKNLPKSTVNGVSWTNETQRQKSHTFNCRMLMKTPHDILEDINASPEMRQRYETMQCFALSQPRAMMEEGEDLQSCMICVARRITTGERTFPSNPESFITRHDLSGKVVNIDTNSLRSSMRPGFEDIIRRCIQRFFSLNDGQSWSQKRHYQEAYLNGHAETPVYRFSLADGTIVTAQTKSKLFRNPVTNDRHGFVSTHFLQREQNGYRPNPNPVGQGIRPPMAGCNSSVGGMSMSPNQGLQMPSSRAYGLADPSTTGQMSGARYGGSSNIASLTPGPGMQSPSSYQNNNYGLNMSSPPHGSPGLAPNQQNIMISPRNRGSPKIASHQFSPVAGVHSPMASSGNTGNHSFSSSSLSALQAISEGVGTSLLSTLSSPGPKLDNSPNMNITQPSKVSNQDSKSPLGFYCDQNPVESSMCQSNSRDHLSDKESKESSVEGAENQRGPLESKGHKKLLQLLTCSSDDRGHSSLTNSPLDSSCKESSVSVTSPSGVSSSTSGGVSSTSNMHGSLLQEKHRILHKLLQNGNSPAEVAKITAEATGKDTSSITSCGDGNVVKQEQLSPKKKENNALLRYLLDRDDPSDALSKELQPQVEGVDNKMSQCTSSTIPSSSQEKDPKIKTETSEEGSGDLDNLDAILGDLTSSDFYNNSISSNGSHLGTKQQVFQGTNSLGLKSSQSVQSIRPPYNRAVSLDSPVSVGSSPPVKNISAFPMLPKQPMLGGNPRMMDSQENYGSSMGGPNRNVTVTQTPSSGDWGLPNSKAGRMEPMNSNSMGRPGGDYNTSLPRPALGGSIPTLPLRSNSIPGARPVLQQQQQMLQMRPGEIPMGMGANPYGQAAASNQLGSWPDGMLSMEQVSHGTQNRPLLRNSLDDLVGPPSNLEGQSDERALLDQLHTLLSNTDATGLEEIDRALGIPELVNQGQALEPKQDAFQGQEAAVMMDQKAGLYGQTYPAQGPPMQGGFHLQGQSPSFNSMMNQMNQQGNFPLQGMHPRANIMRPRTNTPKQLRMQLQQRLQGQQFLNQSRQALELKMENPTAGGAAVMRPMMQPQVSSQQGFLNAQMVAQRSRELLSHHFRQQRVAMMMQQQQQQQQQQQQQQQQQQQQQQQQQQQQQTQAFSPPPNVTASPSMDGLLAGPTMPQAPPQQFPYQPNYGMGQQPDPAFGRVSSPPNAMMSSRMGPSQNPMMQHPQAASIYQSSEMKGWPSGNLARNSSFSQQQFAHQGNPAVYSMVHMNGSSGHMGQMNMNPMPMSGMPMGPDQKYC
Sequence of Nuclear receptor coactivator 1 (Homo sapiens) (Q15788 whole entry, looked up, the tested form may be a part): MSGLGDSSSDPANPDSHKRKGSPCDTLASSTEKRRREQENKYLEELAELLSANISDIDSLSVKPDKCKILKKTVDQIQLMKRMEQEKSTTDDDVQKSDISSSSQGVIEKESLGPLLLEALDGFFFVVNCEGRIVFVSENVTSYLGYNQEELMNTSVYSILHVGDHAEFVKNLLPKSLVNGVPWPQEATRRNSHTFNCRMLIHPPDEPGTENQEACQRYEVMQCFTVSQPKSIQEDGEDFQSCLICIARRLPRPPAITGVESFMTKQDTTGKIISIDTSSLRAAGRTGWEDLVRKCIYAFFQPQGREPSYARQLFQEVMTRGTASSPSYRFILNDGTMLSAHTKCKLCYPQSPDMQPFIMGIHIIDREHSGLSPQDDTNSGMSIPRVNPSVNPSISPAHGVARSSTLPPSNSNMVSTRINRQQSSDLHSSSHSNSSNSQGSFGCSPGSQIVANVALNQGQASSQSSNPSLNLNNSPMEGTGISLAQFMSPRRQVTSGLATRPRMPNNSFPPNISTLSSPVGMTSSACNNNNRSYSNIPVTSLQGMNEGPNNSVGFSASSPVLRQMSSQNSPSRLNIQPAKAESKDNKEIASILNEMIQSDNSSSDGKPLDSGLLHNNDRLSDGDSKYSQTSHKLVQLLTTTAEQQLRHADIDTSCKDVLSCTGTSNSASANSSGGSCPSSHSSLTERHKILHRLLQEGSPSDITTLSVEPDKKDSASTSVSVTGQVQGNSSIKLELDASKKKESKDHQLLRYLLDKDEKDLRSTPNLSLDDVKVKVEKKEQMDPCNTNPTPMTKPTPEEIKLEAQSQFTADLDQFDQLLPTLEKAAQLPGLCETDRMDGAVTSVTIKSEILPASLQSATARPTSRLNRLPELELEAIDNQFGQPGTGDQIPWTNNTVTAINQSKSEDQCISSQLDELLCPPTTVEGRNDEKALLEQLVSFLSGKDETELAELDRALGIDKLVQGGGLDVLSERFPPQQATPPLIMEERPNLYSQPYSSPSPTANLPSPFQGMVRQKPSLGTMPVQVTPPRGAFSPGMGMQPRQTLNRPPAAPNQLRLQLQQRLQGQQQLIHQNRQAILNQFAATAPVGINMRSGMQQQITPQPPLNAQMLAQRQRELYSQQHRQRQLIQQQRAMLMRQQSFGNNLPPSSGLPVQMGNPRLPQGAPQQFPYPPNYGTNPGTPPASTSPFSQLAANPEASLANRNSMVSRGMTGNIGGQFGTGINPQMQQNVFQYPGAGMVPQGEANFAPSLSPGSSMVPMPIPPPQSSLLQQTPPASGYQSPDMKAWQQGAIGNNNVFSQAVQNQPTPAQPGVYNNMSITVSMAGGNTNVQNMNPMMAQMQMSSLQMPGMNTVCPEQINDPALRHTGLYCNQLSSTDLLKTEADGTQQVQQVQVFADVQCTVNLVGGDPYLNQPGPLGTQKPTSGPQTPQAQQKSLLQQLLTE

CC(C)(C)S(=O)N1Cc2cc(C(=O)NCC(F)(F)F)nc(-c3cccc(-c4cccc(F)c4)c3)c2[C@@H]1CCO (some centres not stated)
inactive: [1] 10.3% | [2] 2.05% | [3] -14.2% | [4] -2.6%

COC(=O)c1ccc2nc(Nc3nc4ccc(F)cc4s3)sc2c1
inactive: [1] 21.2% | [2] 3.83% | [3] -36.1% | [4] -19.9%

O=C(NNC1=Nc2cccc3cccc1c23)c1ccccc1Br
inactive: [1] 19.4% | [2] 22.2% | [3] 14.2% | [4] 17.2%

COc1cccc(-c2nnc3sc(C4CCCCC4)nn23)c1
inactive: [2] 29.1%
active: [1] 64.5% | [3] 57.4% | [4] 26.4%

Cc1ccc(C2CC(C(F)(F)F)n3nc(C(=O)NCc4c(C)nn(C)c4C)c(Cl)c3N2)cc1 (configuration not stated)
inactive: [1] 7.71% | [2] 15.1% | [3] -7% | [4] 10.9%

Cc1cc(=O)[nH]c(N/N=C/c2cc(C)n(CC(F)(F)F)c2C)n1
inactive: [1] 22% | [3] 43.5%
active: [2] 60.4% | [4] 60.3%

COc1ccc2c(c1OC)C(=O)N1c3ccccc3C(=O)N(c3ccccc3)C21 (configuration not stated)
inactive: [1] 17.1% | [2] 8.85% | [3] -5.64% | [4] 2.1%

Cn1c2c(c(=O)n(C)c1=O)C(C(F)(F)F)(C(F)(F)F)N=C(C1CCCCC1)N2
inactive: [1] 11.5% | [2] 20.6% | [3] 10.2% | [4] 12.8%
